From PubChem
Most compounds without a hit are left out; they make up all but 19% or so of the library.
IL1B secr inh: qHTS for Inhibitors of Inflammasome Signaling: IL-1-beta AlphaLISA Primary Screen | AID 743279, 2014 | actives 4.7% (n = 360,000) | activity change, % at 57.5 µM | THP-1 LPS/ATP IL-1B secretion, AlphaLISA, 16 h; active compounds read low; in the data active means activity change below about -50%; inconclusive means mostly about -30% to -49%; further: on the % scale 0 is the no-effect control and ±100 the full control effect
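THP-1 cells pretreated 1 hr with compounds (up to 57.5 uM final), then stimulated with LPS (250 ng/mL final) plus ATP (1.25 mM final); secreted IL-1B measured by AlphaLISA after 16 hr, decreased signal indicating inhibition.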
TGFb SMAD3 inh: qHTS for Inhibitors of TGF-b; Potency, µM (titrated, usually from 46.1 µM), without a hit: at the top dose activity, negative = inhibition, most hits filed as inhibitors; HepG2 CAGA-GFP TGF-b/SMAD3 reporter, GFP fluorescence, 18 h; TGF-beta stimulated, 500 pg/mL final; actives 1.2% (n = 410,000); further: potency means the concentration at half of the fitted maximal effect; on the % scale 0 is the no-effect control and ±100 the full control effect; nearly all actives have a fitted effect of over 65% in size
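GFP signal (ex488/em500-530) from TGF-beta-stimulated HEPG2 CAGA-GFP cells, 500 pg/mL final, 18 h at 37 degrees C in DMEM plus 1% FBS, normalized to unstimulated and DMSO-stimulated controls.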
TDP1 cell noCPT: qHTS for Inhibitors of human tyrosyl-DNA phosphodiesterase 1 (TDP1): qHTS in cells in absence of CPT | actives 15% (n = 420,000) | Potency, µM (series often up to 46.2 µM), for the others: at the highest dose activity change, negative = growth inhibition, most hits filed as inhibitors | DT40 Tdp1-/- hTDP1 cells, no CPT, ATP luminescence, 48 h | AID 686978, 2013; further: potency means the concentration at half of the fitted maximal effect; on the % scale 0 is the no-effect control and ±100 the full control effect; nearly all actives have a fitted effect of over 55% in size
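Cells were dispensed at 400 per well, compounds added by pin tool, plates incubated ≥48 hr at 37 °C, then CellTiter-Glo added for 30 min at room temperature before luminescence reading. Line: DT40 Tdp1-/- complemented with hTDP1; camptothecin omitted.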
ASM inhibitor: Inhibitors of Secretory Acid Sphingomyelinase (S-ASM): qHTS; Sphingomyelin phosphodiesterase (Homo sapiens), P17405; placental ASM, HMU-PC fluorogenic substrate, 60 min; Potency, µM (series often up to 57.5 µM), for the others: at the top dose activity change, negative = inhibition, most hits filed as inhibitors; actives 0.006% (n = 340,000); further: potency means the concentration at half of the fitted maximal effect
Target sequence (P17405 47-631 limits assumed): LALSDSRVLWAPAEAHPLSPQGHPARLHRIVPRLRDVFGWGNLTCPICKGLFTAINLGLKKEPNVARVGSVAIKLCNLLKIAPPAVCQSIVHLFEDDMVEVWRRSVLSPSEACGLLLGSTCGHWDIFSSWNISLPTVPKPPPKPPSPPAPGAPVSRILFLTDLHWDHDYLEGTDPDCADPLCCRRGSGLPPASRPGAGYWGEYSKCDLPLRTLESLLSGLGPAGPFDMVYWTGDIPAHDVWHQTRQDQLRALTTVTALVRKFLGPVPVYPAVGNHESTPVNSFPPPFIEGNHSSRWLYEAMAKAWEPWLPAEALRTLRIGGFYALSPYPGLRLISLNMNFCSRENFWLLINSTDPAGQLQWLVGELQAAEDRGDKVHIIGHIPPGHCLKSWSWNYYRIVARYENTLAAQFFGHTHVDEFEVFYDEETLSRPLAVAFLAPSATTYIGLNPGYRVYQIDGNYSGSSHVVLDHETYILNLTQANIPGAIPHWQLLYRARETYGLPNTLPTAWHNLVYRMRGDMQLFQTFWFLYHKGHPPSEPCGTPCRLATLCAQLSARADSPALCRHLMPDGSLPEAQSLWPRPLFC
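HMU-PC0 cleavage (9 uM final) by human placental ASM, 60 min at 37 °C following 10 min compound exposure at RT; stopped at pH 10, fluorescence Ex 386/Em 447 nm.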
HepG2 viability: qHTS for Inhibitors of TGF-b: Cytotox Counterscreen. HepG2 CAGA-GFP viability, ATP luminescence, 18 h. Potency, µM (series often up to 46.1 µM), for the others: at the top dose activity change, negative = cytotoxicity, hits mostly cytotoxic. actives 0.76% (n = 410,000). AID 588856, 2011; further: potency means the concentration at half of the fitted maximal effect
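CellTiter-Glo luminescence gave cytotoxicity after 18 hours at 37 degrees C. The cells were HepG2 CAGA-GFP in 1% FBS DMEM, stimulated with 500 pg/mL TGF-beta after compound addition. %Activity was normalised to no-cell wells (complete cell-killing) and DMSO (no toxicity), and curves were fitted and classified.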
DT40 TDP1 CPT: qHTS for Inhibitors of human tyrosyl-DNA phosphodiesterase 1 (TDP1): qHTS in cells in presence of CPT. chicken DT40 Tdp1-/-;hTDP1 cells + 20 nM CPT, ATP luminescence, 48 h. Potency, µM (series often up to 46.2 µM), inactives show at the top dose activity change, negative = growth inhibition, most hits filed as inhibitors. actives 12% (n = 420,000); further: potency means the concentration at half of the fitted maximal effect; on the % scale 0 is the no-effect control and ±100 the full control effect; nearly all actives have a fitted effect of over 55% in size
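Cell growth measured by CellTiter-Glo luminescence after a minimum 48 h, 37 C compound exposure with 20 nM CPT in Tdp1-knockout DT40 cells stably expressing hTDP1, seeded 400/well; qHTS titration format.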
An asterisk follows results filed as active; i = inactive; ? = inconclusive; nt = not tested or not shown. Unless noted, the call rests on the fitted dose curve; in most records, active means well fitted curve in the direction sought with a large enough effect; inconclusive means small, poorly fitted or top-dose-only effect, or another doubt; inactive means no such curve, though single readings can be large; an effect the other way counts as inactive or inconclusive.

SMILES	IL1B secr inh	TGFb SMAD3 inh	TDP1 cell noCPT	ASM inhibitor	HepG2 viability	DT40 TDP1 CPT
CCN(CC)C(=O)Cn1cc(C(=O)C(=O)N2CCN(Cc3ccc4c(c3)OCO4)CC2)c2ccccc21	-9.4	-2.4%	-21.1%	0.1%	-7.3%	?
FC(F)(F)c1nnc(-c2ccccc2)nc1Oc1ccc(Cl)cc1Cl	-76.6*	14.4%	?	?	-1.9%	?
CC(=O)Nc1ccc(C(=O)N2CCCCC2c2cc(C(=O)Nc3cccc4c3CCCC4)no2)cc1 (stereo not given)	0.7	-0.1%	?	nt	-30.0%	?
CCCCc1ccc(-c2csc(/C(C#N)=C\c3ccc(C)o3)n2)cc1	-50.1*	-1.0%	-4.2%	?	2.4%	-26.5%
Cc1ccccc1-n1ncc2c1CC(C)(C)CC2NC(=O)CCN1Cc2ccccc2C1=O (stereo not given)	?	11.1%	?	-0.4%	1.0%	?
Cc1ccc2c(Cl)c(C(=O)N/N=C/c3cccn3C)sc2c1	1.8	-35.9%	8.2µM*	7.0%	5.9%	8.2µM*
CCCCN(C(=O)C1CC(=O)N(CCc2ccc(OC)c(OC)c2)C1)c1c(N)n(CCCC)c(=O)[nH]c1=O (stereo not given)	14.9	-0.5%	-3.6%	126.0%	-15.6%	14.3%
Cc1c(-c2ccccc2)n(-c2ccccc2O)c2nc3c(c(=O)n(C)c(=O)n3C)n12	nt	3.7%	nt	nt	-14.4%	nt
COc1ccc(NC(=S)N2CCC(C(=O)c3ccc(Cl)cc3)CC2)cc1	7.8	-4.3%	10.9%	2.5%	5.0%	5.9%
O=C(CCl)N(Cc1ccccc1)c1ccccc1	-95.9*	12.6µM*	5.8µM*	2.2%	12.6µM*	5.17µM*
Cc1c(N2C(=O)CSC2c2ccc([N+](=O)[O-])cc2)c(=O)n(-c2ccccc2)n1C (stereo not given)	6.4	3.8%	-6.8%	1.0%	-9.5%	?
CSc1cccc(NC(=O)NCc2cccc(CNC(=O)Nc3cccc(SC)c3)c2)c1	0.0	?	?	-0.2%	12.6µM*	?
Cc1ccccc1-c1cc(C(=O)NCc2cccc(Br)c2)n(CC2CC(c3cccnc3)=NO2)n1 (stereo not given)	-24.0	?	18.4µM*	-21.2%	-22.1%	?
CCOC(=O)C1C(C(=O)OC)=C(C2=CCCCC2)c2ccccc2N1S(=O)(=O)C(F)(F)F (stereo not given)	25.0	-34.0%	?	-3.8%	-23.9%	?
COC(=O)Cc1c(C(=O)OC)nnn1-c1ccc(OC(F)(F)F)cc1	31.1	1.0%	-10.5%	-0.2%	-11.1%	-10.0%
O=C(Cn1cnc2c(nnn2Cc2ccc(Cl)cc2)c1=O)N1CCN(c2ccccc2)CC1	-10.3	?	20.6µM*	-1.7%	-27.8%	18.4µM*
O=c1[nH]c2ccc(S(=O)(=O)N3CCCCC3)cc2s1	8.6	-1.8%	5.3%	-0.4%	-15.8%	16.3%
Cc1nnc(N/N=C/c2ccc(O)c([N+](=O)[O-])c2)[nH]c1=O	0.9	-5.0%	-19.1%	-0.7%	-6.3%	-16.5%
COc1ccc(CN2CCN(CC3CC3)CC2CCO)c(C)c1C (stereo not given)	-2.5	24.0%	-12.3%	3.7%	2.4%	?
Cn1c(=O)c(CCc2ccccc2)nc2cnc(N3CCOCC3)nc21	nt	nt	8.9%	nt	nt	-7.6%
C=C(C)COc1ccc(-c2n[nH]c(C)c2-c2ccc(Br)cc2)c(O)c1	-91.6*	12.6µM*	?	?	14.1µM*	18.4µM*
COc1cc(-c2nnc(CSc3nnc(Nc4ccc(C(C)C)cc4)s3)o2)cc(OC)c1OC	-10.5	?	5.8µM*	-4.9%	-36.8%	5.8µM*
CC(=O)N1CCc2cc(S(=O)(=O)NC(CC(C)C)C(=O)Nc3cc(C)cc(C)c3)ccc21 (stereo not given)	nt	-14.3%	-2.5%	nt	9.7%	-3.3%
COc1cc2ccccc2cc1C(=O)Nc1ccc2oc(-c3cc(Br)ccc3Cl)nc2c1	nt	-10.9%	-19.8%	nt	19.0%	?
CC(=O)c1ccc(NC(=O)C2CCCN(S(=O)(=O)c3cn(C)cn3)C2)cc1 (stereo not given)	nt	0.7%	-13.1%	nt	-1.0%	-4.6%
SMILES	IL1B secr inh	TGFb SMAD3 inh	TDP1 cell noCPT	ASM inhibitor	HepG2 viability	DT40 TDP1 CPT
Cc1ccsc1/C=N/Nc1ccc(F)cc1F	-18.2	-0.8%	-1.2%	-5.8%	-1.4%	4.1%
COc1ccc(C2CC(=O)c3cc(-c4nc(-c5cccc([N+](=O)[O-])c5)cs4)c(=O)n(-c4ccccc4N)c3C2)cc1 (stereo not given)	nt	-15.6%	-14.9%	nt	0.6%	-14.4%
O=C(CSc1nc2ccccc2c(=O)n1Cc1ccco1)NCc1ccco1	-6.2	-2.1%	?	-11.3%	4.7%	?
COc1ccc(OC)c(CCNC(=O)CCC(=O)N2CCOc3ccc(C)cc32)c1	-22.6	-4.5%	?	4.3%	-22.9%	23.1µM*
N#CC(C#N)=C1C=CC=CN1/C(=C\c1ccccc1)C(=O)c1cccs1	-18.0	-16.4%	3.66µM*	22.2%	-17.9%	1.03µM*
O=[N+]([O-])c1ccc(/C=N/NC(=S)Nc2ccccc2)o1	-6.1	?	23.1µM*	-1.9%	-59.1%	14.6µM*
O=C(NC1CCCCC1)C1c2ccccc2C(=O)N1Cc1ccc2c(c1)OCO2 (stereo not given)	-12.8	-31.5%	1.5%	-0.4%	-18.1%	-1.9%
COc1ccc(CN2C(=NC(=O)CCC3CCCC3)SC3CS(=O)(=O)CC32)cc1 (stereo not given)	-5.5	-4.6%	-14.6%	-0.5%	1.6%	0.8%
CCOC(=O)Nc1ccc2c(c1)N(C(=O)CCN(CC)CC)c1ccccc1S2=O (stereo not given)	-100.1*	14.1µM*	3.66µM*	1.9%	-94.9%	2.59µM*
Cc1cccc(C(=O)c2c(N)sc3c2CCC(C)C3)c1 (stereo not given)	11.1	?	?	-4.3%	-1.6%	?
CCC(Oc1cc(Cl)ccc1Cl)C(=O)N1CCCN(C)CC1 (stereo not given)	-1.0	1.2%	-25.8%	2.3%	0.4%	-4.6%
CC(C)C[C@H](NC(=O)N1c2ccccc2NC(=O)[C@@H]1C(C)C)C(=O)N1CCC[C@@H]1C(=O)O	2.0	-0.7%	-14.6%	1.5%	2.6%	9.9%
